Several values for one entry are separate records, joined by “and”; a condition that tells them apart may be missing. Identical values can stand only once. Out of some 5,500 compounds screened, about 2,000 (36%) were called active. Not shown: some 18% with an inconclusive outcome. No stated cut-off is given here; in the data, active means normalized growth mostly below about 0.91 (no sharp cut-off); inconclusive means no clear call, values can overlap the other calls; inactive means mostly above about 0.92. The list shows a part of the results.
Assay: chemical genetic growth profiling, strain panel (AID 1159580);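 further: tested at 20 µM; growth read once vehicle control cultures reached saturation at 30 °C; 1 = growth at the plate median or of vehicle wells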
Conditions: S. cerevisiae deletion strains, growth OD

Measured: normalized growth

CC(=O)O[C@@H]1CC2C(C)(C)[C@H](O)CC[C@]2(C)C2CC[C@@]3(C)[C@H](c4ccoc4)OC(=O)C4OC43[C@@]21C (stereo partly specified)
inactive: locus YAL021C, strain ccr4, stronger effect = lower value 0.991 | locus YAL026C, strain drs2, stronger effect = lower value 1.03 | locus YAL030W, strain snc1, stronger effect = lower value 1.01 | locus YBL061C, strain skt5, stronger effect = lower value 1.01 | locus YBR009C, strain hhf1, stronger effect = lower value 1.04 | locus YBR021W, strain FUR4, stronger effect = lower value 0.974 | locus YBR023C, strain chs3, stronger effect = lower value 1.02 | locus YBR171W, strain sec66, stronger effect = lower value 1.02 | locus YBR229C, strain ROT2, stronger effect = lower value 0.957 | locus YBR231C, strain swc5, stronger effect = lower value 1.02 | locus YBR279W, strain paf1, stronger effect = lower value 1.01 | locus YCL011C, strain gbp2, stronger effect = lower value 1.01 | locus YCL016C, strain dcc1, stronger effect = lower value 1.02 | locus YCL029C, strain bik1, stronger effect = lower value 0.993 | locus YCL061C, strain MRC1, stronger effect = lower value 1.02 | locus YCL069W, strain vba3, stronger effect = lower value 1 | locus YCR088W, strain abp1, stronger effect = lower value 1.01 | locus YDL005C, strain med2, stronger effect = lower value 1.02 | locus YDL035C, strain GPR1, stronger effect = lower value 0.984 | locus YDL040C, strain nat1, stronger effect = lower value 1 | locus YDL074C, strain BRE1, stronger effect = lower value 1 | locus YDL101C, strain DUN1, stronger effect = lower value 0.998 | locus YDL134C, strain PPH21, stronger effect = lower value 1.03 | locus YDL185W, strain tfp1, stronger effect = lower value 0.97 | locus YDL192W, strain arf1, stronger effect = lower value 0.999 | locus YDR001C, strain nth1, stronger effect = lower value 1.01 | locus YDR069C, strain doa4, stronger effect = lower value 1.04 | locus YDR101C, strain arx1, stronger effect = lower value 0.967 | locus YDR137W, strain rgp1, stronger effect = lower value 1.02 | locus YDR159W, strain sac3, stronger effect = lower value 1.05 | locus YDR162C, strain NBP2, stronger effect = lower value 0.999 | locus YDR195W, strain ref2 1.03 | locus YDR297W, strain sur2, stronger effect = lower value 1.01 | locus YDR318W, strain mcm21, stronger effect = lower value 0.996 | locus YDR334W, strain swr1, stronger effect = lower value 1.01 | locus YDR335W, strain msn5, stronger effect = lower value 1.03 | locus YDR388W, stronger effect = lower value 1 | locus YDR392W, strain spt3, stronger effect = lower value 0.834 | locus YDR502C, strain sam2, stronger effect = lower value 1.01 | locus YEL003W, strain gim4, stronger effect = lower value 1.03 | locus YEL037C, strain rad23, stronger effect = lower value 1.01 | locus YEL061C, strain CIN8 (second series), stronger effect = lower value 1.02 | locus YER015W, strain faa2, stronger effect = lower value 1.01 | locus YER016W, strain bim1, stronger effect = lower value 1.02 | locus YER110C, stronger effect = lower value 0.98 | locus YER111C, strain swi4, stronger effect = lower value 1.02 | locus YER155C, strain BEM2 (second series), stronger effect = lower value 1.03 | locus YER155C, strain BEM2, stronger effect = lower value 1.01 | locus YER167W, strain BCK2, stronger effect = lower value 0.996 | locus YFR010W, strain ubp6, stronger effect = lower value 1.04 | locus YGL078C, strain dbp3, stronger effect = lower value 1.01 | locus YGL086W, strain mad1, stronger effect = lower value 0.984 | locus YGL167C, strain pmr1, stronger effect = lower value 1.01 | locus YGL173C, strain kem1, stronger effect = lower value 1.01 | locus YGL227W, strain vid30, stronger effect = lower value 1.02 | locus YGL240W, strain doc1, stronger effect = lower value 1.04 | locus YGL248W, strain PDE1, stronger effect = lower value 1.01 | locus YGL253W, strain hxk2, stronger effect = lower value 0.997 | locus YGR135W, strain pre9, stronger effect = lower value 1.05 | locus YGR252W, strain gcn5, stronger effect = lower value 1.04 | locus YHR013C, strain ard1, stronger effect = lower value 1.02 | locus YHR027C, strain rpn1, stronger effect = lower value 1.01 | locus YHR030C, strain SLT2, stronger effect = lower value 1.07 | locus YHR079C, strain IRE1 (second series), stronger effect = lower value 0.983 | locus YHR079C, strain IRE1, stronger effect = lower value 1.05 | locus YHR094C, strain hxt1, stronger effect = lower value 0.989 | locus YHR129C, strain ARP1, stronger effect = lower value 1.01 | locus YHR142W, strain chs7, stronger effect = lower value 0.939 | locus YHR200W, strain rpn10, stronger effect = lower value 0.996 | locus YIL066C, strain RNR3, stronger effect = lower value 0.973 | locus YIL073C, strain SPO22, stronger effect = lower value 0.958 | locus YIL125W, strain kgd1, stronger effect = lower value 0.962 | locus YIR030C, strain dcg1, stronger effect = lower value 0.988 | locus YJL092W, strain hpr5, stronger effect = lower value 1.02 | locus YJL095W, strain BCK1 (second series), stronger effect = lower value 1.02 | locus YJL095W, strain BCK1, stronger effect = lower value 1.06 and 1.08 | locus YJL115W, strain asf1, stronger effect = lower value 1.02 | locus YJL129C, strain trk1, stronger effect = lower value 1 | locus YJL134W, strain LCB3, stronger effect = lower value 0.991 | locus YJL154C, strain vps35, stronger effect = lower value 0.999 | locus YJL164C, strain tpk1, stronger effect = lower value 1.02 | locus YJL166W, strain qcr8, stronger effect = lower value 1.02 | locus YJL168C, strain set2, stronger effect = lower value 0.996 | locus YJL187C, strain SWE1 (second series), stronger effect = lower value 1.02 | locus YJL187C, strain SWE1, stronger effect = lower value 1.01 | locus YJR043C, strain POL32, stronger effect = lower value 0.977

Reference: PubChem BioAssay AID1159580 (chemical genetic matrix, 2015)
